Source: PubChem (National Center for Advancing Translational Sciences (NCATS))
This is a sample that favours compounds with a hit; in the whole collection about 13% have one here.
LASV entry inh: blocks Lassa virus binding to or entry into cells; Potency, µM (highest dose often 37.9 µM), usual class: inhibitors; Lassa virus pseudotype entry inhibition, cell reporter; AID 540256; actives 1.2% (n = 300,000); calls by dose curve; tested in HEK293 cells; also: nearly all actives have a fitted effect of over 50% in size
Cycloheximide cs: affects cycloheximide protein synthesis inhibition readout, counter-screen. cell reporter, cycloheximide protein synthesis inhibition counterscreen. AID 2314. actives 12% (n = 300,000). max response, %; in the data active = max response mostly above about 13%, no sharp cut-off; inactive = mostly below about 14%; also: read at 38.3 µM for the half of the compounds with a filed dose
MARV entry inh: blocks Marburg virus binding to or entry into cells; actives 1.8% (n = 300,000); Marburg virus pseudotyped entry inhibition, cell reporter; AID 540276; Potency, µM (series often up to 37.8 µM), actives largely listed as inhibitors; calls by dose curve; tested in HEK293 cells
FMDV antiviral: blocks foot and mouth disease virus; AID 1159524; FMDV antiviral cell-based qHTS; actives 1.2% (n = 410,000); Potency, µM (doses to about 57.9 µM), hits mostly inhibitors; calls by dose curve; tested in HEK293T cells; also: read-out not given here; nearly all actives have a fitted effect of over 45% in size
HCV inhibitor: blocks hepatitis C virus; Huh7.5.1 HCVcc-Cre infection, luciferase reporter, 44 h; Potency, µM (highest dose often 41.8 µM), hits mostly inhibitors; actives 3.4% (n = 340,000); AID 651820; active = well fitted inhibition curve with a large enough effect; inconclusive = small, poorly fitted or top-dose-only effect, or another doubt; inactive = no such curve, though single readings can be large or run the other way
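Infectious HCVcc-Cre (~0.5 moi) was added to cells just after compound, with cells seeded 4 h earlier at 1,000 per well. Luciferase activity after 44 h culture reported infection; substrate was incubated 15 min at room temperature before reading.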
Shiga inhibitor: inhibitors of Shiga toxin in Vero cells; actives 9.2% (n = 290,000); Vero cells, Shiga toxin protein synthesis inhibition reporter; AID 2315; inhibition, % at 38.7 µM; in the data active = inhibition mostly above about 28%, no sharp cut-off; inactive = mostly below about 43%
Hits are given with their value; – = inactive; ? = inconclusive; · = no result given; [ ] = another dose, or the depositor's remark.

SMILES	LASV entry inh	Cycloheximide cs	MARV entry inh	FMDV antiviral	HCV inhibitor	Shiga inhibitor
COc1ccc2ccc(=O)oc2c1	–	–	–	–	–[8.37 µM]	–
COc1ccc2sc(N(CCCN(C)C)C(=O)c3ccc(S(=O)(=O)N(C)Cc4ccccc4)cc3)nc2c1	?	·	?	–	10µM	·
COC(=O)CCCC(=O)NC1CCCN(C2Cc3ccccc3C2)C1 (stereo not drawn)	·	–	·	–	–	·
N#CCCN1CCCc2cc(N=Nc3ccc(C(F)(F)F)cc3)ccc21	–	43.2	?	–	?	60.8
Clc1cccc(N2CCN(c3ncnc4c3nc3n4CCCCC3)CC2)c1	?	·	2.82µM	11.2µM	·	·
COC(=O)Cn1c(=N)n(CCN2CCCCC2)c2ccccc21	–	–	–	–	–	–
CCOc1cccc2c1OC(c1cc(OC)c(OC)c(OC)c1)N1N=C(c3ccc(C)o3)CC21 (stereo not drawn)	–	38.8	?	–	?	–
O=C(CC1c2cc(F)ccc2C=C(c2ccsc2)N1c1ccc(C#CCCO)cc1)c1ccco1 (stereo not drawn)	·	·	·	–	·	·
Cc1c(CCCl)c(Cl)n2c(nc3ccccc32)c1C#N	11.2µM	·	5.01µM	3.55µM	?	·
c1ccc2nc(OCCN3CC3)ccc2c1	?	–	?	–	?	–
CC(C)c1ccc(NC(=S)NN2CCOCC2)cc1	–	22.6	?	–	–	48.5
CN(C)S(=O)(=O)c1ccc(C(=O)Nc2nnc(-c3cccs3)o2)cc1	·	19	·	–	?	–
COc1ccc(-c2cc(COc3ccccc3)on2)cc1	?	49.0	?	–	?	66.6
CC(=O)Oc1ccc(Cl)cc1/C=C/c1ccc2ccccc2n1	?	37.4	?	–	7.94µM	75.8
c1ccc2[nH]c(SCC3CCCCO3)nc2c1 (stereo not drawn)	–	34	?	–	–	105
COc1ccc(C(=O)N[C@H](C(=O)NCCc2ccc3c(c2)OCCO3)C(C)C)cc1	·	·	·	–	–	·
COc1ccc2nc(NC(=O)c3ccccc3O)sc2c1	·	58	·	–	–	63
COc1ccc2c(CC(=O)NCc3cccs3)coc2c1	–	–	–	–	?	–
CC1CN(C(=O)COC(=O)c2ccc(F)cc2Cl)CC(C)O1 (stereo not drawn)	–	–	–	–	–	–
CCc1ccc(OCC(=O)Nc2nnc(-c3ccco3)s2)cc1	·	–	·	–	–	–
CCOc1cc(/C=C/C(=O)c2ccc(OC)c(CN3CCOCC3)c2)cc(Br)c1O	?	–	?	–	?	–
Cc1oc2cc3c(C(=O)OCCN(C)C)c(C)oc3cc2c1C(=O)OCCN(C)C	·	·	–	·	·	·
COc1ccc(OCC(O)CNC(=O)c2ccc(C)cc2)cc1 (stereo not drawn)	–	–	–	–	–	–
CN(C)CCNC(=O)c1cc2c(s1)-c1ccccc1OC2	·	40.2	·	–	25.1µM	46.6
C=C(C)c1cccc(C(C)(C)NC(=O)Nc2ccc(OC)nc2)c1	?	–	–	–	?	–
SMILES	LASV entry inh	Cycloheximide cs	MARV entry inh	FMDV antiviral	HCV inhibitor	Shiga inhibitor
Cc1cccc(N2CCN(CC(=O)Nc3ccc(S(=O)(=O)N4CCOCC4)cc3)CC2)c1C	·	–	·	?	10µM	–
O=C(/C=C/c1ccc(Cl)cc1Cl)NC(=S)Nc1ccccn1	?	38.0	?	–	–	85.7
C=CCOc1ccc(/C=C/C(=O)OCC(=O)N2CCCc3ccccc32)cc1	–	·	–	–	–	·
CC(C)CCn1c(/C=C/c2ccccc2)nc2ccccc21	–	·	?	–	·	·
CCCN1CCC(NC(=O)Cc2ccc(C)cc2)CC1	–	–	–	–	–	–
CC1(C)CC(NC(=O)c2ccccc2Cl)CC(C)(C)N1	–	–	–	–	–	–
CCCCC(=O)/C=C/n1c(=S)oc2ccccc21	–	35	18µM	?	?	44
COc1ccc(Cl)cc1Cn1c(C)c(C(=O)NCc2cccc(C(F)(F)F)c2)sc1=O	·	·	·	–	·	·
COc1cc(CCCN2C(=S)NC[C@H]2Cc2ccc(O)cc2)cc(OC)c1OC	·	–	·	–	11.2µM	–
Cc1ccc(NC2=CC(=O)CC(c3ccco3)C2)c(N)c1 (stereo not drawn)	–	37	?	–	–	79
CC1CN(C(=O)c2cccc(C(=O)N3CC(C)OC(C)C3)c2)CC(C)O1 (stereo not drawn)	–	–	–	–	–	–
Cc1ccc(NC2=C(Cl)C(=O)c3ccccc3C2=O)cc1	13µM	25	?	–	7.1µM	70
Cn1cccc1/C=N/NC(=O)Cc1ccccc1	–	–	–	–	–	–
COc1ccc(OCCC(=O)N2CCCCC2)cc1	–	26.9	–	–	–	35.5
COc1cccc(-c2nc(CS(=O)(=O)CC(=O)NC3CCC(C)CC3)c(C)o2)c1 (stereo not drawn)	–	–	?	–	?	–
C=CCSc1nc2c(cnn2-c2ccccc2)c(=O)n1N	?	53	?	–	–	63
Cc1cc(NC(=O)CSc2cn(CCNC(=O)c3ccc(Cl)cc3)c3ccccc23)no1	·	37.6	–	?	?	–
O=C1/C(=C/c2ccco2)N=C(N2CCCCC2)N1c1ccccc1	–	–	–	–	?	–
COc1ccc(C)cc1N(C(=O)c1cccc(F)c1)c1nc2ccccc2s1	?	–	–	–	?	–
CCOC(=O)COc1ccc2c3c(c(=O)oc2c1C)CCC3	–	15	–	–	–	–
O=C(Nc1ccc(N2CCCC2)cc1)c1cccc(F)c1	?	54.0	?	–	?	145.4
Cc1cc(C(=O)Nc2ccc(Cl)cc2)c(C)n1Cc1cccs1	?	67.2	?	–	–	94.9
Cc1ccc(S(=O)(=O)CCC(=O)Nc2ccc(OC(F)(F)F)cc2)cc1	–	·	·	–	·	·
COCCCNC(=O)CCC(=O)N1Cc2ccccc2Oc2ncccc21	–	·	·	–	·	·
CCNC(=O)/C(C#N)=C/c1c(N2CCN(c3ccccc3)CC2)nc2ccccn2c1=O	·	29	·	–	–	44
SMILES	LASV entry inh	Cycloheximide cs	MARV entry inh	FMDV antiviral	HCV inhibitor	Shiga inhibitor
Cc1cccc(Nc2nc(-c3sc(C)nc3C)cs2)c1	?	28.9	?	?	2.82µM	49.9
COc1cc(C(=O)Oc2ccccc2/C=N/NC(=O)c2ccc(C)cc2)cc(OC)c1OC	8.9µM	87	?	–	7.9µM	118
COc1cccc(OC)c1NC(=O)c1ccc(-c2cc(Cl)ccc2Cl)o1	·	·	·	–	·	·
O=c1ccc2ccccc2[nH]1	·	–	·	·	·	–
Cc1ccc(NC(=O)Nc2cccnc2)cc1NC(=O)Nc1cccnc1	·	24.1	·	?	11.2µM	–
COc1cc(OC)cc(C(=O)Nc2ccc(-n3cnnn3)c(C)c2)c1	–	22.0	–	·	7.08µM	29.6
Cc1[nH]nc(SCC(=O)NCCc2ccccc2)c1[N+](=O)[O-]	·	–	·	–	–	–
